For one sequence, binding signal results are on record in paper PMC7862700, “An all-to-all approach to the identification of sequence-specific readers for epigenetic DNA modifications on cytosine”.

What all share (assay): DAPPL (digital affinity profiling via proximity ligation, sequencing); 10 mM Tris-HCl pH 7.5, 50 mM NaCl, 1 mM DTT, 4% glycerol, room temperature, 30 min; GST-TFs on glutathione beads, 16-mer random dsDNA library, 0.1% formaldehyde crosslink after washing; high values mean tight binding
In one assay the target is T1, FEV (Homo sapiens, UniProt Q99581 1-238).
T1 sequence: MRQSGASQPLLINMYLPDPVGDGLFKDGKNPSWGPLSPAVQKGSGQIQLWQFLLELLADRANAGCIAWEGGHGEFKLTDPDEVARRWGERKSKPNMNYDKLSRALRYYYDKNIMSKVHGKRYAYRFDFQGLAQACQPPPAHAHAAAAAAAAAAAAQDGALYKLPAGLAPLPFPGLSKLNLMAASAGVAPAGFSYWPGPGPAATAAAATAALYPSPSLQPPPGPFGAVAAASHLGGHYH
The settings on record: protein: recombinant; tags: N-terminal GST; dsDNA, one strand shown. Put shortly:
(§1)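 In yeast, human transcription factors were expressed with a GST fusion, then pulled down on glutathione beads and given DNA barcodes. Pooled with a tag-only sample, they were exposed to 200 nmole of a 16-mer random double-stranded DNA library (Tris/NaCl/DTT/glycerol buffer, room temperature, 30 min), washed, crosslinked with 0.1% formaldehyde, proximity-ligated using BsaI/T4 ligase for 1 h at 37 °C, PCR-amplified and read on an Illumina NextSeq500. Each hexamer's frequency of reads for a factor, divided by the matching frequency for the tag-only sample, gives the binding signal.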

The target of the next assay is ETV5 (Homo sapiens, UniProt P41161 1-510). The settings on record: protein: recombinant; tags: N-terminal GST; dsDNA, one strand shown. Put shortly: as §1
A further assay concerns the target HSF1 (Homo sapiens, UniProt Q00613 1-529). The settings on record: protein: recombinant; tags: N-terminal GST; chain copies: 3; dsDNA, one strand shown. Summed up:
as §1

In a further assay the target is T2, SPIC (Homo sapiens, UniProt Q8N5J4 1-248).
T2 sequence: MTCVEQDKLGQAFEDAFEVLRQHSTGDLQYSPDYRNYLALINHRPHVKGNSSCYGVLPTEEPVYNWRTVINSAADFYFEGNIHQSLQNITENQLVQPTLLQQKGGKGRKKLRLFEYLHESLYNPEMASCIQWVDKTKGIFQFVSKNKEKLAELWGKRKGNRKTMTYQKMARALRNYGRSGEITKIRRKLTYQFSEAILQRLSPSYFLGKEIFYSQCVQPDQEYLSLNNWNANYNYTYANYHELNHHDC
The settings on record: protein: recombinant; tags: N-terminal GST; dsDNA, one strand shown. Summed up: as §1

The next assay concerns the target ELF4 (Homo sapiens, UniProt Q99607 1-663). The settings on record: protein: recombinant; tags: N-terminal GST; dsDNA, one strand shown. Summed up:
as §1

The target of the next assay is T3, ELK4 (Homo sapiens, UniProt P28324-2 1-405).
T3 sequence: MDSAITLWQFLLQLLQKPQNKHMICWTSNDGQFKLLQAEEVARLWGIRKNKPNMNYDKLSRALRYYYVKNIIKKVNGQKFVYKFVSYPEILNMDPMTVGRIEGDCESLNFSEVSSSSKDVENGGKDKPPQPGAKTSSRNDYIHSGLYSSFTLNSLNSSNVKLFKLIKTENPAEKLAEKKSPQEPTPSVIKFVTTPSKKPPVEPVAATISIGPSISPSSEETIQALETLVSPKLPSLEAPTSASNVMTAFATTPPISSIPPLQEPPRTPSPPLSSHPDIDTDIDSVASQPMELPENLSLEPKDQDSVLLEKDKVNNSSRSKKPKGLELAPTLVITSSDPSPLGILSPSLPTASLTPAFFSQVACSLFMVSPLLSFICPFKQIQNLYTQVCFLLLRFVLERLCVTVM
The settings on record: protein: recombinant; tags: N-terminal GST; dsDNA, one strand shown. Summed up: as §1

Another assay addresses T4, ETV2 (Homo sapiens, UniProt O00321 1-342).
T4 sequence: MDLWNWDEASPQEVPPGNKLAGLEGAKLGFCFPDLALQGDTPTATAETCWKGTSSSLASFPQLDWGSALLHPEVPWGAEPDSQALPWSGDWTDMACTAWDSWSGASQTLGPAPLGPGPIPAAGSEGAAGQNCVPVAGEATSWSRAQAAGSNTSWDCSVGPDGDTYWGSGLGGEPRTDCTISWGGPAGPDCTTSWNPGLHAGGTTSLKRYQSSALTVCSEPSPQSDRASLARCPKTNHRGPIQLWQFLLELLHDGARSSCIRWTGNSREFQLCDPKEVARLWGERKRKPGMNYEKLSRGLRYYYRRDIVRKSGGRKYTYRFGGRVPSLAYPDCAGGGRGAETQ
The settings on record: protein: recombinant; tags: N-terminal GST; dsDNA, one strand shown. Summed up:
as §1

The target of the next assay is T5, ELF3 (Homo sapiens, UniProt P78545 1-371).
T5 sequence: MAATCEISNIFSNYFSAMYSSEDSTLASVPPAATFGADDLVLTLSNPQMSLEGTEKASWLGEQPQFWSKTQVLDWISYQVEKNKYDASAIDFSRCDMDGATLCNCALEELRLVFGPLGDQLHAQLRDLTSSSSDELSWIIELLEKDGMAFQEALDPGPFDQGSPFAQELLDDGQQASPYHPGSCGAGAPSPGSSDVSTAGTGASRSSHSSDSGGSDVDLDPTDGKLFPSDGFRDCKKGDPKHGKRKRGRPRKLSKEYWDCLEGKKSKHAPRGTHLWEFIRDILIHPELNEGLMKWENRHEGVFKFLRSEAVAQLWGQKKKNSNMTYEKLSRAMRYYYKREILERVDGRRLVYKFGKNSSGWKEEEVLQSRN
The settings on record: protein: recombinant; tags: N-terminal GST; dsDNA, one strand shown. Summed up: as §1

The next assay concerns the target CRX (Homo sapiens, UniProt O43186 1-299). The settings on record: protein: recombinant; tags: N-terminal GST; dsDNA, one strand shown. Summed up: as §1
Another assay addresses ETV1 (Homo sapiens, UniProt P50549 1-477). The settings on record: protein: recombinant; tags: N-terminal GST; dsDNA, one strand shown. Put shortly:
as §1

The target of another assay is T6, ERF (Homo sapiens, UniProt P50548 1-548).
T6 sequence: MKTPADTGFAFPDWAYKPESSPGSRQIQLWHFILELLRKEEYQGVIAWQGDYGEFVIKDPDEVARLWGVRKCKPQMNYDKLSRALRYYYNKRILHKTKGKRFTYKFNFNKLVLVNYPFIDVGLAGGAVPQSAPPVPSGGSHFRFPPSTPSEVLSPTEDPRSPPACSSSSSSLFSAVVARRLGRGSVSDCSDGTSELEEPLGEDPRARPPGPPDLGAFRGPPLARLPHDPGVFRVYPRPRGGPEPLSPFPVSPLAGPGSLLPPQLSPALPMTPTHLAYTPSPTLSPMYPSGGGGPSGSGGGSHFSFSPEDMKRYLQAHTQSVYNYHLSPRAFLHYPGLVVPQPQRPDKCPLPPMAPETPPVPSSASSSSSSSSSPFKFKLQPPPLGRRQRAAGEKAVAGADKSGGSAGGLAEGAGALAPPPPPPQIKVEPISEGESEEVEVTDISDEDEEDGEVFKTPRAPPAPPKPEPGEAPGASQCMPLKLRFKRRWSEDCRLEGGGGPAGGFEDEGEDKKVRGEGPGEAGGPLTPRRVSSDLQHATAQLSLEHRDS
The settings on record: protein: recombinant; tags: N-terminal GST; dsDNA, one strand shown. Put shortly:
as §1

The target of a further assay is T7, ETV3L (Homo sapiens, UniProt Q6ZN32 1-361).
T7 sequence: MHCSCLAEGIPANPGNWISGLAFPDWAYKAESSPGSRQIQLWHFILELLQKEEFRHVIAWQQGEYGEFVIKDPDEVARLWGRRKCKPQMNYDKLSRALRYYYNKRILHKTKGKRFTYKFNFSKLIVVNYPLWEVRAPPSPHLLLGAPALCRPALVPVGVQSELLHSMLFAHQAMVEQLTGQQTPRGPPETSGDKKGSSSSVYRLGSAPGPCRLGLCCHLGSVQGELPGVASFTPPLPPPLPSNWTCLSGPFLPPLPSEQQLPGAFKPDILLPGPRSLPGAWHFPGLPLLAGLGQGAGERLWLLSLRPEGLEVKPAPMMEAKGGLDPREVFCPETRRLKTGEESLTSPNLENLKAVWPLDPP
The settings on record: protein: recombinant; tags: N-terminal GST; dsDNA, one strand shown. Put shortly:
as §1

For another assay, the target named is T8, ETS2 (Homo sapiens, UniProt P15036 1-469).
T8 sequence: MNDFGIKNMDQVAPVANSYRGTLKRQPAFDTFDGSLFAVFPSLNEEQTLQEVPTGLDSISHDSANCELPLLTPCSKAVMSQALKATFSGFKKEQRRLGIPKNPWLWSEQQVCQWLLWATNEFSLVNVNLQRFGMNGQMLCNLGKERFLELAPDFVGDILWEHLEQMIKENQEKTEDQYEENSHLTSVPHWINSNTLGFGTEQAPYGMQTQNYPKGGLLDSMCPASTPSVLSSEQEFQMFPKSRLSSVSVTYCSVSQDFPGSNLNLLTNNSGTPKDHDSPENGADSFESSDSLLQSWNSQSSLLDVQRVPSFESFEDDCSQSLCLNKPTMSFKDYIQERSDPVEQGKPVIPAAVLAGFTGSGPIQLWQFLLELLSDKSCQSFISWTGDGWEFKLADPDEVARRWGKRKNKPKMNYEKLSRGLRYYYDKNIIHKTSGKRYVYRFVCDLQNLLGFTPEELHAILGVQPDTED
The settings on record: protein: recombinant; tags: N-terminal GST; dsDNA, one strand shown. Summed up:
as §1

For a further assay, the target named is T9, SPDEF (Homo sapiens, UniProt O95238 1-335).
T9 sequence: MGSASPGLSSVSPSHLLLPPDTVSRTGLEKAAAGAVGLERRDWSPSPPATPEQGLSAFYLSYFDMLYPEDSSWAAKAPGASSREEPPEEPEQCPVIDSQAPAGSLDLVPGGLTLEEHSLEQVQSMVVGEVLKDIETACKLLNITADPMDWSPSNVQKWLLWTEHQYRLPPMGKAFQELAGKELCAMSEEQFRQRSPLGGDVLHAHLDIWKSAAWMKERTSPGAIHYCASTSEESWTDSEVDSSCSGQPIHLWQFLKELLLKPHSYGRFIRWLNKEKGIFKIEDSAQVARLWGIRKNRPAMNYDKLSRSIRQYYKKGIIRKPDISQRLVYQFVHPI
The settings on record: protein: recombinant; tags: N-terminal GST; dsDNA, one strand shown. Summed up:
as §1

The next assay deals with T10, ETV7 (Homo sapiens, UniProt Q9Y603 1-341).
T10 sequence: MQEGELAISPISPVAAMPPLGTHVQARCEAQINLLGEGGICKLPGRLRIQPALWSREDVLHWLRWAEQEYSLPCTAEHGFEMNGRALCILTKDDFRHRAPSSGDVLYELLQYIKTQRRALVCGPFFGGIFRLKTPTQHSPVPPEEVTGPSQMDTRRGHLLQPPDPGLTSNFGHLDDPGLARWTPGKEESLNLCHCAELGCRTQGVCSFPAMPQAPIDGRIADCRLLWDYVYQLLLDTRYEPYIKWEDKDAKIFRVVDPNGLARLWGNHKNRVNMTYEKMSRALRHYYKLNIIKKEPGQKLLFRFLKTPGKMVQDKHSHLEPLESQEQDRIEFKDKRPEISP
The settings on record: protein: recombinant; tags: N-terminal GST; dsDNA, one strand shown. Put shortly:
as §1

The next assay addresses T11, ELF5 (Homo sapiens, UniProt Q9UKW6-2 1-255).
T11 sequence: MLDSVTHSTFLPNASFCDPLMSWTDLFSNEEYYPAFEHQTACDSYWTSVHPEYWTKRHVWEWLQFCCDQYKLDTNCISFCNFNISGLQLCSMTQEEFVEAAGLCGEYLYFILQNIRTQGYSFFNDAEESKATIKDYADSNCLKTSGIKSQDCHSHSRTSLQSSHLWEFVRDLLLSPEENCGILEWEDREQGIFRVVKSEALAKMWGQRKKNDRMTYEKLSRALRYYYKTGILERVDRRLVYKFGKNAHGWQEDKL
The settings on record: protein: recombinant; tags: N-terminal GST; dsDNA, one strand shown. Put shortly:
as §1

The target in a further assay is T12, ETV3 (Homo sapiens, UniProt P41162-2 1-143).
T12 sequence: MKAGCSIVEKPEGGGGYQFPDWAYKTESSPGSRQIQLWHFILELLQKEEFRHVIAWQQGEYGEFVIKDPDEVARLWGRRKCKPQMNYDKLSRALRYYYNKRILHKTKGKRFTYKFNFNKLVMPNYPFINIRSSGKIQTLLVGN
The settings on record: protein: recombinant; tags: N-terminal GST; dsDNA, one strand shown. Put shortly: as §1

The target in a further assay is ETV6 (Homo sapiens, UniProt P41212 1-452). The settings on record: protein: recombinant; tags: N-terminal GST; dsDNA, one strand shown. Summed up:
as §1

Sequence of HSF1 (Q00613 whole entry): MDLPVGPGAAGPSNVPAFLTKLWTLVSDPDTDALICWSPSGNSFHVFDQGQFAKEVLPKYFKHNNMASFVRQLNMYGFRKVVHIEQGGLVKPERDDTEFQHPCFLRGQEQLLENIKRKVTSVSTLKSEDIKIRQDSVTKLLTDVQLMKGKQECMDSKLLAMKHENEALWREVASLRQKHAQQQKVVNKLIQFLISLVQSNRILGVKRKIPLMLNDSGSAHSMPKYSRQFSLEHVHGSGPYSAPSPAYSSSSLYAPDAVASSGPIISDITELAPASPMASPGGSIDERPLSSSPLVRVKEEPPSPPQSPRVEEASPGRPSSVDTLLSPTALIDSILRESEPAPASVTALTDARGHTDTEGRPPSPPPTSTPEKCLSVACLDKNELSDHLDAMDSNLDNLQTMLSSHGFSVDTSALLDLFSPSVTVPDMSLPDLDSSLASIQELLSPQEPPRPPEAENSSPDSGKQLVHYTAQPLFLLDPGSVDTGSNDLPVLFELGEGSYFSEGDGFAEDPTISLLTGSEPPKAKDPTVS
Sequence of CRX (O43186 whole entry): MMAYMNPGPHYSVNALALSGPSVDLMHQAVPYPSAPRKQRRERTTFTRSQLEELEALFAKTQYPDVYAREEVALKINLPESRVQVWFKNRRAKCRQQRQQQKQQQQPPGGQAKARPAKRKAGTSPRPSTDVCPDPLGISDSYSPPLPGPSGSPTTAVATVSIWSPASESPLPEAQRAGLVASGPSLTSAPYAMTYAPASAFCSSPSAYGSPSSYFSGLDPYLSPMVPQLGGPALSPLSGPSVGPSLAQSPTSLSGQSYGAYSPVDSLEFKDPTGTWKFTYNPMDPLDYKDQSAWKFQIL
Sequence of ETV5 (P41161 whole entry): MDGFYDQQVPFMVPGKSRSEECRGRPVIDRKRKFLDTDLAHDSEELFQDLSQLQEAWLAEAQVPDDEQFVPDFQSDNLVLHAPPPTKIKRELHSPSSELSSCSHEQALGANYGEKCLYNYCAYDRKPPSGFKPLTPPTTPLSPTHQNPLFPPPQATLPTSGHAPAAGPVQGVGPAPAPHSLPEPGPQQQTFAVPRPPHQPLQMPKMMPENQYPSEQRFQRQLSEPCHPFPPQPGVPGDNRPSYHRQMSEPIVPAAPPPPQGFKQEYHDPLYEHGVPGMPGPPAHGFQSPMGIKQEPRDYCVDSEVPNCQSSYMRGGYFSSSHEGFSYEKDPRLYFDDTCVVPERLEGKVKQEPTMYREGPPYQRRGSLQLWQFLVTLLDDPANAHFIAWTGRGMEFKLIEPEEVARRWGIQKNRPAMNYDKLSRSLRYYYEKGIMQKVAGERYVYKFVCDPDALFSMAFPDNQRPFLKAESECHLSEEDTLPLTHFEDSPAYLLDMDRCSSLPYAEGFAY
Sequence of ELF4 (Q99607 whole entry): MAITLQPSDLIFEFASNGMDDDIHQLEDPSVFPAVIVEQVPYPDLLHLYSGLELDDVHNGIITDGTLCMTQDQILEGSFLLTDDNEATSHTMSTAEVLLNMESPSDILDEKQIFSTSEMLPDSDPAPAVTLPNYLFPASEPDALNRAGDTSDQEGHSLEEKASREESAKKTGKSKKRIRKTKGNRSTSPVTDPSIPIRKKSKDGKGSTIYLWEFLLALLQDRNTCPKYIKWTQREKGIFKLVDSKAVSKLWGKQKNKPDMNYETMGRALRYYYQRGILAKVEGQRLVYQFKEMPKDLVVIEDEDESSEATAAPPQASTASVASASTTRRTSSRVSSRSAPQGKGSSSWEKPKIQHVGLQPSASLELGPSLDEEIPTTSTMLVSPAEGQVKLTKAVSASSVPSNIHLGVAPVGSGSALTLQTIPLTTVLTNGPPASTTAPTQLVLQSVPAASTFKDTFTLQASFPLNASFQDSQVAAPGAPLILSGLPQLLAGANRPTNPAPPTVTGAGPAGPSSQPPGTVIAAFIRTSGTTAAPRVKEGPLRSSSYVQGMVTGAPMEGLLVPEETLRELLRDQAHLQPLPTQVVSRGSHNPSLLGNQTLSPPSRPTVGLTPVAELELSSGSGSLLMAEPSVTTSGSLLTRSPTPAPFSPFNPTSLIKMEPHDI
Sequence of ETV1 (P50549 whole entry): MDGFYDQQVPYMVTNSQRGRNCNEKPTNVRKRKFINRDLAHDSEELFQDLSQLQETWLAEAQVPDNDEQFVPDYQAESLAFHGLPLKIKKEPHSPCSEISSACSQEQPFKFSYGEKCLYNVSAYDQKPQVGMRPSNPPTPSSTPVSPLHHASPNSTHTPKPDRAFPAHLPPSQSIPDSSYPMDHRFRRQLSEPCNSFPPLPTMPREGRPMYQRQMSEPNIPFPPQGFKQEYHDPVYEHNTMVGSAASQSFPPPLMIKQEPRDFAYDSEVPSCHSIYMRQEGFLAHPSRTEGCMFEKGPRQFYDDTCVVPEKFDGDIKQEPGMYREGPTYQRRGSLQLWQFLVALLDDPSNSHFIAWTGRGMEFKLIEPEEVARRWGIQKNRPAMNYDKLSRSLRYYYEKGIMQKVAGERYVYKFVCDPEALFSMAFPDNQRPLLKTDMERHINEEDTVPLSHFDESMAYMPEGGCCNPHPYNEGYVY
Sequence of ETV6 (P41212 whole entry): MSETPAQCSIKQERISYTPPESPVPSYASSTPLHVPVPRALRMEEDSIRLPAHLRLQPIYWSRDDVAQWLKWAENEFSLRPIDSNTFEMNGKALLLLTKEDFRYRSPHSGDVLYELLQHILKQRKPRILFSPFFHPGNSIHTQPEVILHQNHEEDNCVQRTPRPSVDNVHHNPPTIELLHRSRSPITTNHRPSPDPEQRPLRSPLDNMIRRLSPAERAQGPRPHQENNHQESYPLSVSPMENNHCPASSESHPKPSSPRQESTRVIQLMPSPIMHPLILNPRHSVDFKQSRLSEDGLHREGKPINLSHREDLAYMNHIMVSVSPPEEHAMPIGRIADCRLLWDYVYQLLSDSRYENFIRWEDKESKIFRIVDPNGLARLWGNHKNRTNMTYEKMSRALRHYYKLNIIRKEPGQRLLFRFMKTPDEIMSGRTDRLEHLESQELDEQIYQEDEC

For CACTTA, the binding signal with FEV is 1.19 fold enrichment (6-mer frequency, TF over GST control); with ETV5, 1.2 fold enrichment (6-mer frequency, TF over GST control); with HSF1, 1.26 fold enrichment (6-mer frequency, TF over GST control); with SPIC, 1.08 fold enrichment (6-mer frequency, TF over GST control); with ELF4 it was 1.19 fold enrichment (6-mer frequency, TF over GST control); in the assay with ELK4, 1.13 fold enrichment (6-mer frequency, TF over GST control). Besides, the binding signal with ETV2 is 1.21 fold enrichment (6-mer frequency, TF over GST control); in the assay with ELF3 it was 1.24 fold enrichment (6-mer frequency, TF over GST control); with CRX, 1.62 fold enrichment (6-mer frequency, TF over GST control); with ETV1 it was 1.25 fold enrichment (6-mer frequency, TF over GST control); with ERF, 1.22 fold enrichment (6-mer frequency, TF over GST control); with ETV3L it was 1.13 fold enrichment (6-mer frequency, TF over GST control). The binding signal with ETS2 was 1.22 fold enrichment (6-mer frequency, TF over GST control); with SPDEF it was 1.34 fold enrichment (6-mer frequency, TF over GST control); in the assay with ETV7, 1.21 fold enrichment (6-mer frequency, TF over GST control); in the assay with ELF5 it was 1.18 fold enrichment (6-mer frequency, TF over GST control); with ETV3, 1.24 fold enrichment (6-mer frequency, TF over GST control); with ETV6, 1.23 fold enrichment (6-mer frequency, TF over GST control).
